Measured values: PubChem BioAssay (NCI)
Compounds without any hit were thinned out: in the full panel of roughly 79,000, 15% have a hit. Rule as the data show it: active = growth inhibition above about 70%; inactive = the rest.

Experiments:
[1] = NCI Yeast Anticancer Drug Screen. Data for the rad50 strain (AID 155);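 also: 0% = growth of vehicle-only cultures of the same strain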; settings: S. cerevisiae rad50 strain growth inhibition; at 50.0 µM; hits give high values
Outline: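 Compounds were tested on a yeast strain with an engineered DNA damage repair alteration; the reported value is growth inhibition normalised to vehicle treatment.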

[2] = NCI Yeast Anticancer Drug Screen. Data for the mec2-1 strain (AID 157); settings: S. cerevisiae mec2-1 strain, at 50.0 µM, hits give high values
Outline: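 Strain: mec2-1 (DNA repair/cell cycle alteration). Compound exposure, then growth measured; inhibition expressed relative to vehicle.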

[3] = NCI Yeast Anticancer Drug Screen. Data for the sgs1 mgt1 strain (AID 161);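 also: 0% = growth of cultures given vehicle only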; settings: S. cerevisiae sgs1 mgt1 strain, at 50.0 µM, hits give high values
Outline: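 Inhibition of yeast growth, normalised to vehicle-treated controls, is reported for a strain bearing genetic alterations in DNA damage repair.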

[4] = NCI Yeast Anticancer Drug Screen. Data for the cln2 rad14 strain (AID 165);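 also: 0% = growth equal to vehicle treated cultures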; settings: S. cerevisiae cln2 rad14 strain, at 50.0 µM, hits give high values
Outline: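 Compounds are applied to the cln2 rad14 yeast strain, and growth is then compared with that of vehicle-treated cultures to give inhibition.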

[5] = NCI Yeast Anticancer Drug Screen. Data for the bub3 strain (AID 167); settings: S. cerevisiae bub3 mutant strain, at 50.0 µM, hits give high values
Outline: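 Growth of a checkpoint-deficient yeast mutant is measured after compound exposure. Values represent inhibition relative to vehicle.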

[6] = NCI Yeast Anticancer Drug Screen. Data for the mlh1 rad18 strain (AID 175); settings: S. cerevisiae mlh1 rad18 strain growth inhibition; at 50.0 µM; hits give high values
Outline: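 Read-out is yeast growth inhibition, calculated against vehicle-only controls. The compound was applied to a strain engineered with DNA damage repair alterations.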

Measured: growth inhibition

O=[N+]([O-])c1ccc(CCCc2ccc([N+](=O)[O-])cc2)cc1
inactive: [1] 39.6% | [2] 7.35% | [3] 58.9% | [4] -41.2% | [5] 11.6% | [6] 15.1%

CCOC(=O)C(CC)(C(=O)OCC)C(C)C
inactive: [1] 15.6% | [2] 30.4% | [3] -17.9% | [4] -28.1% | [5] -9.95% | [6] -6.8%

O/N=C1/C(=C/c2ccc(F)cc2)CCCC1C(NO)c1ccc(F)cc1 (stereo unspecified)
inactive: [1] -3.9% | [2] -22.1% | [3] -8.05% | [4] 3.35% | [5] -6% | [6] -17.7%

CCN(CC)c1ccc(/C=C2\SC(=S)NC2=O)cc1
inactive: [1] 2.95% | [2] 4.65% | [3] 27.6% | [4] 9.95% | [5] 9.35% | [6] 7.75%

CCCCC(C=O)(CC)CCC#N (stereo unspecified)
inactive: [1] 45.1% | [2] -2.55% | [3] 46.3% | [4] -17.9% | [5] -16.1% | [6] 42.2%

CC1CC[P+](C)(c2ccccc2)c2ccccc21 (stereo unspecified)
inactive: [1] 26% | [2] 15.7% | [3] 1.6% | [4] -4.6% | [5] 2.75% | [6] 20.6%

CC1(C)OC2C(=O)OC(COCc3ccccc3)C2O1 (stereo unspecified)
inactive: [1] 16.7% | [2] 2.2% | [3] 4.25% | [4] 11.1% | [5] 8.5% | [6] 34%

Cc1ccc(S(=O)(=O)OC2COC3C2OC2OC(C)(C)OC23)cc1 (stereo unspecified)
inactive: [1] 19.1% | [2] 11.2% | [3] 0.2% | [4] -9.1% | [5] 7.4% | [6] 0.35%

CN(C)Cc1cc(C(=O)/C=C/c2ccccc2Cl)cc(CN(C)C)c1O
inactive: [1] -47% | [2] -22.6% | [3] -27.4% | [4] -43.9% | [5] 3.9% | [6] -31.1%

CCCC(CC)(CC)CO
inactive: [1] -21.6% | [2] -6.9% | [3] -16.4% | [4] 12.1% | [5] -10.4% | [6] -6.15%

C=Cc1c(Cl)cccc1Cl
inactive: [1] 0.25% | [2] -8.85% | [3] -5.55% | [4] 3.5% | [5] -18.6% | [6] -11.3%

Cc1cc(C(=O)/C=C(\C(=O)c2ccccc2)c2ccccc2)ccc1Cl
inactive: [1] 18.8% | [2] 10.7% | [3] 6.65% | [4] -0.55% | [5] 0.6% | [6] 11.3%

CCC1C(C)C=CN1c1nc(N)nc(NS(=O)(=O)c2cc(C)c(Cl)cc2S)n1 (stereo unspecified)
inactive: [1] -18.2% | [2] 2.5% | [3] 17.7% | [4] -1.9% | [5] 4.3% | [6] 12.2%

CCOC(=O)/C(=C(/C)N=Cc1ccccc1[N+](=O)[O-])C(NN=O)c1ccccc1[N+](=O)[O-] (stereo unspecified)
inactive: [1] 11.9% | [2] 4.85% | [3] -9.55% | [4] 8.5% | [5] -5% | [6] 17.8%

NCC1CCC(C(=O)O)CC1 (stereo unspecified)
inactive: [1] -14.4% | [2] -9.35% | [3] -10% | [4] -20.9% | [5] -24.9% | [6] -21.6%

Cn1c2ccccc2c2c3c(ccc21)C(=O)c1ccccc1C3=O
inactive: [1] 6.85% | [2] -3.9% | [3] 7.15% | [4] -62.6% | [5] 8.2% | [6] -2.5%

CN(C)Cc1cc(C(=O)/C=C/c2ccc(Cl)cc2)cc(CN(C)C)c1O
inactive: [1] -27.6% | [2] -22.1% | [3] -20.9% | [4] -44.2% | [5] 1.2% | [6] -18.1%

CC(=O)n1cc(CC(C)O)c(=O)[nH]c1=O (stereo unspecified)
inactive: [1] -2.45% | [2] -21% | [3] -16.2% | [4] 4.85% | [5] -13.2% | [6] -28.1%

N#Cc1ccc(CC(=O)O)cc1
inactive: [1] 25.2% | [2] -16.5% | [3] 6.9% | [4] 0.35% | [5] -7.95% | [6] -7.75%

CC1C(=O)OC2C1CCC1(C)C=CC(=O)C(C)C21 (stereo unspecified)
inactive: [1] 10.7% | [2] 4.95% | [3] 1.15% | [4] -23.2% | [5] 1.85% | [6] 14.8%

CC1CCCC(C)C1CO (stereo unspecified)
inactive: [1] 3.65% | [2] -31.6% | [3] 7.75% | [4] 22.7% | [5] -17.8% | [6] 15.8%
